# Assay results as given in PubChem BioAssay (NCI).
# About 83,000 compounds went through this panel and 20% of them were active in at least one assay; those are over-represented in the sample as a whole.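 A percent growth of 40 corresponds to 60% growth inhibition; 0 means no net growth; -100 means all cells died. Active threshold: below 10.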 Values without a mark were called inactive. The source made the active and inactive calls.
# Experiments:
# Assay in all cases: NCI-60 one-dose screen, 48 h (100 = growth as untreated, 0 = no growth, -100 = all killed)
# [1] = tested on: RPMI-8226 leukemia; conditions: 10 µM unless noted
# [2] = tested on: OVCAR-8 ovarian
# [3] = tested on: OVCAR-5 ovarian
# [4] = tested on: OVCAR-4 ovarian
# [5] = tested on: SK-OV-3 ovarian
# [6] = tested on: IGROV1 ovarian
# [7] = tested on: OVCAR-3 ovarian
# [8] = tested on: HS 578T breast
# [9] = tested on: NCI/ADR-RES ovarian
smiles,measurement,setting,value
COc1ccc(N=Nc2c(N)nn3c(N)c(C#N)c(-c4ccccc4)nc23)cc1,growth,[1],13.8%
same,growth,[2]; 10 µM unless noted,8.3% (active)
same,growth,[3]; 10 µM unless noted,72.8%
same,growth,[4]; 10 µM unless noted,-13.4% (active)
same,growth,[5]; 10 µM unless noted,13.1%
same,growth,[6]; 10 µM unless noted,20.8%
same,growth,[7]; 10 µM unless noted,-6.99% (active)
same,growth,[8]; 10 µM unless noted,-0.615% (active)
same,growth,[9]; 10 µM unless noted,6.35% (active)
COc1c(B(O)O)cc(F)cc1-c1nc2ccc3[nH]ncc3c2c2c1COCC2,growth,[1],31.5%
same,growth,[2]; 10 µM unless noted,51.5%
same,growth,[3]; 10 µM unless noted,90.3%
same,growth,[4]; 10 µM unless noted,102%
same,growth,[5]; 10 µM unless noted,82.8%
same,growth,[6]; 10 µM unless noted,57.8%
same,growth,[7]; 10 µM unless noted,64.1%
same,growth,[8]; 10 µM unless noted,9.63% (active)
same,growth,[9]; 10 µM unless noted,93.9%
COc1ccc(C(=O)c2cc(C(C)=O)c3c(C)cc(C)cn23)cc1,growth,[1],67.7%
same,growth,[2]; 10 µM unless noted,18.4%
same,growth,[3]; 10 µM unless noted,80.5%
same,growth,[4]; 10 µM unless noted,49.8%
same,growth,[5]; 10 µM unless noted,29.1%
same,growth,[6]; 10 µM unless noted,80.8%
same,growth,[7]; 10 µM unless noted,43.9%
same,growth,[8]; 10 µM unless noted,43.4%
same,growth,[9]; 10 µM unless noted,35%
COc1c2c(c(Br)c3c1C(CCc1ccccc1)N(C)CC3)OCO2 (stereo unspecified),growth,[2]; 10 µM unless noted,48.4%
same,growth,[3]; 10 µM unless noted,29.9%
same,growth,[4]; 10 µM unless noted,59.9%
same,growth,[5]; 10 µM unless noted,76.8%
same,growth,[6]; 10 µM unless noted,19.5%
same,growth,[7]; 10 µM unless noted,55.5%
same,growth,[8]; 10 µM unless noted,61.4%
same,growth,[9]; 10 µM unless noted,40%
CC/C(=C(/c1ccc(O)cc1)c1ccc(OCCN(C)C(=O)COCCOCCNC(=O)Cc2ccc3c(c2)CN([C@@H]2CCC(=O)NC2=O)C3=O)cc1)c1ccccc1,growth,[2]; 1 µM,93.9%
same,growth,[2]; 10 µM,21.9%
same,growth,[3]; 1 µM,95.3%
same,growth,[3]; 10 µM,86.6%
same,growth,[4]; 1 µM,101%
same,growth,[4]; 10 µM,59.2%
same,growth,[5]; 1 µM,86.1%
same,growth,[5]; 10 µM,71.6%
same,growth,[6]; 1 µM,50%
same,growth,[6]; 10 µM,17.8%
same,growth,[7]; 1 µM,95.6%
same,growth,[7]; 10 µM,61.3%
same,growth,[8]; 1 µM,64.8%
same,growth,[8]; 10 µM,19.1%
same,growth,[9]; 1 µM,103%
same,growth,[9]; 10 µM,107%
COc1ccc(N=Nc2c(N)nn3c(-c4cc5cc(Br)ccc5oc4=O)ccnc23)cc1,growth,[1],48.5%
same,growth,[2]; 10 µM unless noted,19.5%
same,growth,[3]; 10 µM unless noted,33.4%
same,growth,[4]; 10 µM unless noted,32.2%
same,growth,[5]; 10 µM unless noted,17.4%
same,growth,[6]; 10 µM unless noted,6.35% (active)
same,growth,[7]; 10 µM unless noted,25.3%
same,growth,[8]; 10 µM unless noted,35.4%
same,growth,[9]; 10 µM unless noted,15.5%
COc1cc(C2CC(c3ccc(F)cc3)=Nc3c(N)nc(N)nc3N2)ccc1Oc1nc(Nc2ccc(F)cc2)nc(N(C)C)n1 (stereo unspecified),growth,[1],15.7%
same,growth,[2]; 10 µM unless noted,63%
same,growth,[3]; 10 µM unless noted,100%
same,growth,[4]; 10 µM unless noted,23.5%
same,growth,[6]; 10 µM unless noted,51.7%
same,growth,[7]; 10 µM unless noted,71.6%
same,growth,[8]; 10 µM unless noted,56%
same,growth,[9]; 10 µM unless noted,48.5%
COc1cccc2nc(Nc3cccc(NC(=O)c4ccc(CN5CCN(C)CC5)c(C(F)(F)F)c4)c3)ccc12,growth,[1],-40.2% (active)
same,growth,[2]; 10 µM unless noted,-65.2% (active)
same,growth,[3]; 10 µM unless noted,-98% (active)
same,growth,[4]; 10 µM unless noted,-82.9% (active)
same,growth,[5]; 10 µM unless noted,-81.9% (active)
same,growth,[6]; 10 µM unless noted,-87.1% (active)
same,growth,[7]; 10 µM unless noted,-36.6% (active)
same,growth,[8]; 10 µM unless noted,-21.1% (active)
same,growth,[9]; 10 µM unless noted,-89.7% (active)
CC(=O)c1ccc2c(N)c(C(=O)Nc3ccc(C(F)(F)F)cc3)sc2n1,growth,[1],37.3%
same,growth,[2]; 10 µM unless noted,61.1%
same,growth,[3]; 10 µM unless noted,92.8%
same,growth,[4]; 10 µM unless noted,35.6%
same,growth,[5]; 10 µM unless noted,89.1%
same,growth,[6]; 10 µM unless noted,93.5%
same,growth,[7]; 10 µM unless noted,94.4%
same,growth,[8]; 10 µM unless noted,84.2%
same,growth,[9]; 10 µM unless noted,34.8%
